Assay [1] concerns the target T1, Mitogen-activated protein kinase 12 (Homo sapiens) (UniProt P53778).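 Note: values are averaged p38gamma kinase inhibition readings, compounds tested at 1 µM.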
T1 sequence (whole entry): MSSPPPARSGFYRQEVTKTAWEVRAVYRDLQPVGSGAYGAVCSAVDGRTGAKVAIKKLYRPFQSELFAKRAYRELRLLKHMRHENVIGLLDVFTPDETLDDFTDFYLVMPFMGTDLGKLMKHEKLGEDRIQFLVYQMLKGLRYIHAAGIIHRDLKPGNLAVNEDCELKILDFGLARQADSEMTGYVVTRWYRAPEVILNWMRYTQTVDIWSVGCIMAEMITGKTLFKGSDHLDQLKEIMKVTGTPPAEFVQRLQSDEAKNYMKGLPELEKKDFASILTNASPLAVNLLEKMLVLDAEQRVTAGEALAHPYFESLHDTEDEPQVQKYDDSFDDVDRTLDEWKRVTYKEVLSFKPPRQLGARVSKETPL
The conditions noted are these: at 1 µM.

For assay [2], the target named is SRSF protein kinase 1 (Homo sapiens) (UniProt Q96SB4). To be noted: at 0.1 µM.
Chain of SRSF protein kinase 1 (Homo sapiens) (Q96SB4 whole entry): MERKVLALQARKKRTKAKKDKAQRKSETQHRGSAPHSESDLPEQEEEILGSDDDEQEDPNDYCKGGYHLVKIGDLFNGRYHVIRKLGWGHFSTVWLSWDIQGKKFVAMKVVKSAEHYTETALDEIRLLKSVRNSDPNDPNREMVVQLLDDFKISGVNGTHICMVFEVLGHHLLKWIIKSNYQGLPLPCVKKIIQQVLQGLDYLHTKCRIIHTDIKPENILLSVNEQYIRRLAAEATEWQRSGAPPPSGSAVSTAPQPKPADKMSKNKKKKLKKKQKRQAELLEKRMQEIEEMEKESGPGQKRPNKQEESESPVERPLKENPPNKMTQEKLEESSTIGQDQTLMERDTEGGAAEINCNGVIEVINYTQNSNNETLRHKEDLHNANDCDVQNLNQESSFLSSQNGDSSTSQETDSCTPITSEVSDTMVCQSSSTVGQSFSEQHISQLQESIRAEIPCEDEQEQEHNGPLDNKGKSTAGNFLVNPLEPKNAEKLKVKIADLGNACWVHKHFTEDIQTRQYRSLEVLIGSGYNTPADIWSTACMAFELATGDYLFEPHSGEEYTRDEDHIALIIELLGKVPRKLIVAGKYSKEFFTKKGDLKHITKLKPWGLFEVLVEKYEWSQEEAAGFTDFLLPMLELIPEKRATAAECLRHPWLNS
For assay [3] the target is unchanged. To be noted: at 1 µM.
The target of assay [4] is Phosphatidylinositol 4,5-bisphosphate 3-kinase catalytic subunit alpha isoform (Homo sapiens) (UniProt P42336). The conditions noted are these: at 0.1 µM.
Chain of Phosphatidylinositol 4,5-bisphosphate 3-kinase catalytic subunit alpha isoform (Homo sapiens) (P42336 whole entry, canonical isoform): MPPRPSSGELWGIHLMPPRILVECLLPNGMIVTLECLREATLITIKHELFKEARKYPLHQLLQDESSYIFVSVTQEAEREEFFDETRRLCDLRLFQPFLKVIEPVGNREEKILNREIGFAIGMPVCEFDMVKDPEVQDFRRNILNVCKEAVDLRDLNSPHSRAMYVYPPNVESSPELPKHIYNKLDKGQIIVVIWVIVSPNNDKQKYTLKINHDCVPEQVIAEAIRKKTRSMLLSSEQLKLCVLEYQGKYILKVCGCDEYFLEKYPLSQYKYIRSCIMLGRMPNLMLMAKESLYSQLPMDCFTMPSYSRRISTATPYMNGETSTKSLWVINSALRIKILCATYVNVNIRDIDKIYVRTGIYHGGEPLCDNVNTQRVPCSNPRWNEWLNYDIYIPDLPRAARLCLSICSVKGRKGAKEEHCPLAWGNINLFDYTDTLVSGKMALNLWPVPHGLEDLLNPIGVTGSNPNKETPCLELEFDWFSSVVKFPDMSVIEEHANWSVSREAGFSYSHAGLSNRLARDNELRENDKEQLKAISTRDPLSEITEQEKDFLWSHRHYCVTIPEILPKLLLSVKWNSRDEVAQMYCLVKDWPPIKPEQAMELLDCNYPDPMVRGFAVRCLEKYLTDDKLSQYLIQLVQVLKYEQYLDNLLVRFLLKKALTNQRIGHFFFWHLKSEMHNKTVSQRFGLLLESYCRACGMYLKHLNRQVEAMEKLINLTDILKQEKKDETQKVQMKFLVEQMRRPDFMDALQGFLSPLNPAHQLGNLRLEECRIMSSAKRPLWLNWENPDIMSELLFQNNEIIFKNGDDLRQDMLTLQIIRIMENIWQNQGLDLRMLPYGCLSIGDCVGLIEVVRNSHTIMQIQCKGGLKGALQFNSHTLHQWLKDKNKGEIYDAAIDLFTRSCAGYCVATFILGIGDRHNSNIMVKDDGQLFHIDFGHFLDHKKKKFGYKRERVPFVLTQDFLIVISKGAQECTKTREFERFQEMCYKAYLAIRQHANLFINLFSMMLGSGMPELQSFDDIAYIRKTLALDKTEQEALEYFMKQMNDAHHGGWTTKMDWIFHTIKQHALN
The target is the same in assay [5]. To be noted: at 1 µM.
In assay [6] the target is T2, Phosphatidylinositol 4,5-bisphosphate 3-kinase catalytic subunit delta isoform (Homo sapiens) (UniProt O00329).
T2 sequence (whole entry): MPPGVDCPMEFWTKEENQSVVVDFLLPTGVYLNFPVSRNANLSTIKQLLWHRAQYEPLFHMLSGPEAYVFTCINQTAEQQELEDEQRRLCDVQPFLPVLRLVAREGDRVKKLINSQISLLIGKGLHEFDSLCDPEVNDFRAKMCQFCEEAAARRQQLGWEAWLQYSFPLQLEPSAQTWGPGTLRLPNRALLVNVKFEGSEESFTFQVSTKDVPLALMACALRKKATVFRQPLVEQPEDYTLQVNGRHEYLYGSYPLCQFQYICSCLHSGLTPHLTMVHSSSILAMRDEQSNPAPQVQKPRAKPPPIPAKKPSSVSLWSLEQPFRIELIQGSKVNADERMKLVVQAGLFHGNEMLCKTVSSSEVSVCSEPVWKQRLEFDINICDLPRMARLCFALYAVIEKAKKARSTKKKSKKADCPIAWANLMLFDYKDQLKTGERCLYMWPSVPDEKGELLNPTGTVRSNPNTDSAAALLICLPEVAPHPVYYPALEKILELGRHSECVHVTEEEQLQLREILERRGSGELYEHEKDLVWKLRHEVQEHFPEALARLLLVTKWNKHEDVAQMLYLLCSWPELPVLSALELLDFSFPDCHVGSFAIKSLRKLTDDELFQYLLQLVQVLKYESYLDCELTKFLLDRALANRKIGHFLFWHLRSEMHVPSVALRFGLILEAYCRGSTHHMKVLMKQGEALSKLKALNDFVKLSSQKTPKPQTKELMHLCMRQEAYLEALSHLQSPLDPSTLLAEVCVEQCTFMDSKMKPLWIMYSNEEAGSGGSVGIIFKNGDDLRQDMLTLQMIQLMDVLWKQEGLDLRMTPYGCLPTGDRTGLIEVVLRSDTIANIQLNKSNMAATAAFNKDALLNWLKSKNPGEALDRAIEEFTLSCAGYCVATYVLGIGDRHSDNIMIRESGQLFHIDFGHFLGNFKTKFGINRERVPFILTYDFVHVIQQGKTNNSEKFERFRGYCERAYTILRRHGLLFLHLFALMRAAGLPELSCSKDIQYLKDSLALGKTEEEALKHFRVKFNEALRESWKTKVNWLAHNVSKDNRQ
The conditions noted are these: at 0.1 µM.

The target of assay [7] is T2, Phosphatidylinositol 4,5-bisphosphate 3-kinase catalytic subunit delta isoform (Homo sapiens). To be noted: at 1 µM.
Assay [8] has as its target Phosphatidylinositol 4-kinase beta (Homo sapiens) (UniProt Q9UBF8). The conditions noted are these: at 0.1 µM.
For assay [9] the target is unchanged. The conditions noted are these: at 1 µM.
Assay [10] concerns the target Sphingosine kinase 1 (Homo sapiens) (UniProt Q9NYA1). The conditions noted are these: at 0.1 µM.
The target is the same in assay [11]. The conditions noted are these: at 1 µM.
The target of assay [12] is T3, Sphingosine kinase 2 (Homo sapiens) (UniProt Q9NRA0).
T3 sequence (whole entry): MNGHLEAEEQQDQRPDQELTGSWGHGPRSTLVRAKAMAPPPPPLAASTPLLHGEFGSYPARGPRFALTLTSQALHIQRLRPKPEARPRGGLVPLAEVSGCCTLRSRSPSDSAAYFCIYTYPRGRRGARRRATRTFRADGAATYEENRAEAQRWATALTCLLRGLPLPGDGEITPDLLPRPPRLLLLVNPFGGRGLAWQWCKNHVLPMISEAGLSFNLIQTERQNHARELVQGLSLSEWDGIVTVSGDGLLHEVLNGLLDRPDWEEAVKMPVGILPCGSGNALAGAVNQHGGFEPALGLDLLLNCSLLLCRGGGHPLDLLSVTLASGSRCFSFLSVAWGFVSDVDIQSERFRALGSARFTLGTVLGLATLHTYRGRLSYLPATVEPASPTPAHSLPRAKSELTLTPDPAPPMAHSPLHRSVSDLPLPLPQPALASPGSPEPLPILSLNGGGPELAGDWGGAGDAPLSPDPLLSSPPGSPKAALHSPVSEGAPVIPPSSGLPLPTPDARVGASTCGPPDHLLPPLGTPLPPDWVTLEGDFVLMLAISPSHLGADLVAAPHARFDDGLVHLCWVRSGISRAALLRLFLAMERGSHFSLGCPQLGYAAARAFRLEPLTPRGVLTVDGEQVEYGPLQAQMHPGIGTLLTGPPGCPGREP
To be noted: at 0.1 µM.

In assay [13] the target is T3, Sphingosine kinase 2 (Homo sapiens). The conditions noted are these: at 1 µM.
For assay [14], the target named is Casein kinase II subunit alpha (Homo sapiens) (UniProt P68400). To be noted: at 0.1 µM.
Chain of Casein kinase II subunit alpha (Homo sapiens) (P68400 whole entry, looked up): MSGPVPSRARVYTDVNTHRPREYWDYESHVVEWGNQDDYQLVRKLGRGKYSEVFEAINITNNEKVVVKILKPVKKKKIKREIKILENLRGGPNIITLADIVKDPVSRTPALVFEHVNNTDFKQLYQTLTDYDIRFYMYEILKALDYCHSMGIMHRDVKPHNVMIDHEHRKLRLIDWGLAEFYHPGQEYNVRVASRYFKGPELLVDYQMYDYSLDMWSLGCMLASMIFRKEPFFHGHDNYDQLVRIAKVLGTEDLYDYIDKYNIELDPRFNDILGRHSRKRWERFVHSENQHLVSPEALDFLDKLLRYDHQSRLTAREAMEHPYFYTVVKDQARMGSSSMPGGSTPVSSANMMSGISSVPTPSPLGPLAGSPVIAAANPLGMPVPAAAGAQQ
The target is the same in assay [15]. To be noted: at 1 µM.
Assay [16] deals with T4, Inhibitor of nuclear factor kappa-B kinase subunit alpha (Homo sapiens) (UniProt O15111).
T4 sequence (whole entry): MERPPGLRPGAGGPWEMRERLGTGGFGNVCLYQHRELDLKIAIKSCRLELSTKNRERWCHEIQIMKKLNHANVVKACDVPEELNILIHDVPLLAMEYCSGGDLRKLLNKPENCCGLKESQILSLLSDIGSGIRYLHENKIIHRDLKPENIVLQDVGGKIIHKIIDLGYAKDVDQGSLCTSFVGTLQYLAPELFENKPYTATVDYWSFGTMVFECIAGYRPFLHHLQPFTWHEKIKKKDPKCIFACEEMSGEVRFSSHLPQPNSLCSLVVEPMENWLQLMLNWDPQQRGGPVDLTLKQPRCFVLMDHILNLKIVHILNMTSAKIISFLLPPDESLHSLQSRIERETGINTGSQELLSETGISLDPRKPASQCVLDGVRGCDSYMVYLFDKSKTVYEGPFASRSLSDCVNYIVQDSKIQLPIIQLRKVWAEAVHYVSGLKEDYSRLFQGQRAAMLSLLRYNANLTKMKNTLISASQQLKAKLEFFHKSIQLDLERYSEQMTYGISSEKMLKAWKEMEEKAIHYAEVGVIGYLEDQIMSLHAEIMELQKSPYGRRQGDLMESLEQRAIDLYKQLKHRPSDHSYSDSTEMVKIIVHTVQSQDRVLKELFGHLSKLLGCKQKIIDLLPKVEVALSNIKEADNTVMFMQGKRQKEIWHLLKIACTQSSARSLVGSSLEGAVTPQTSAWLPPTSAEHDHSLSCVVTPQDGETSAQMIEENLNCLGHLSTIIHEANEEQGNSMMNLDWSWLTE
The conditions noted are these: at 0.1 µM.

Assay [17] addresses T4, Inhibitor of nuclear factor kappa-B kinase subunit alpha (Homo sapiens). The conditions noted are these: at 1 µM.
The target of assay [18] is T5, Inhibitor of nuclear factor kappa-B kinase subunit beta (Homo sapiens) (UniProt O14920).
T5 sequence (whole entry): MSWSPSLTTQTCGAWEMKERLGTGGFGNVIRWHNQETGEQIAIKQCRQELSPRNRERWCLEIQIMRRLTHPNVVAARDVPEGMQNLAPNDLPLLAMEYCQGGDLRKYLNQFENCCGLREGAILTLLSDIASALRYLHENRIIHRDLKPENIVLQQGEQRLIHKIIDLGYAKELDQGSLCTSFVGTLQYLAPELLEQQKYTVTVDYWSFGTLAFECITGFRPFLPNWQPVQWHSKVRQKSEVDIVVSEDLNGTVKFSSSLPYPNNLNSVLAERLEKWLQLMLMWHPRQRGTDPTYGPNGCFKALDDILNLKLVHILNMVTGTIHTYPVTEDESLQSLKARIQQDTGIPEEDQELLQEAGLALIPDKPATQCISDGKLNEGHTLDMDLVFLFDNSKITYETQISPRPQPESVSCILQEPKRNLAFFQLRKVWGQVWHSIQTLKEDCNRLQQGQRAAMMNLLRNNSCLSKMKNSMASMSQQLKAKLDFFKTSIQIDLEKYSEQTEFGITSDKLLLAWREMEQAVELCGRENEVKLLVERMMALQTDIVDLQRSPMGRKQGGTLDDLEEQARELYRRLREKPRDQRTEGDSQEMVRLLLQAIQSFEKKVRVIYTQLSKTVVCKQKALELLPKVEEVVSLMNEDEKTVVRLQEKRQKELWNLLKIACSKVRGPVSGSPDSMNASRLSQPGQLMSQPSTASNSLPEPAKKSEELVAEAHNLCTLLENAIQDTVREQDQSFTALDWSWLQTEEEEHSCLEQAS
The conditions noted are these: at 0.1 µM.

Assay [19] has as its target T5, Inhibitor of nuclear factor kappa-B kinase subunit beta (Homo sapiens). The conditions noted are these: at 1 µM.
For assay [20], the target named is T6, Inhibitor of nuclear factor kappa-B kinase subunit epsilon (Homo sapiens) (UniProt Q14164).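 Note: mean inhibition of IKKε reported, from the GSK PKIS dataset.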
T6 sequence (whole entry): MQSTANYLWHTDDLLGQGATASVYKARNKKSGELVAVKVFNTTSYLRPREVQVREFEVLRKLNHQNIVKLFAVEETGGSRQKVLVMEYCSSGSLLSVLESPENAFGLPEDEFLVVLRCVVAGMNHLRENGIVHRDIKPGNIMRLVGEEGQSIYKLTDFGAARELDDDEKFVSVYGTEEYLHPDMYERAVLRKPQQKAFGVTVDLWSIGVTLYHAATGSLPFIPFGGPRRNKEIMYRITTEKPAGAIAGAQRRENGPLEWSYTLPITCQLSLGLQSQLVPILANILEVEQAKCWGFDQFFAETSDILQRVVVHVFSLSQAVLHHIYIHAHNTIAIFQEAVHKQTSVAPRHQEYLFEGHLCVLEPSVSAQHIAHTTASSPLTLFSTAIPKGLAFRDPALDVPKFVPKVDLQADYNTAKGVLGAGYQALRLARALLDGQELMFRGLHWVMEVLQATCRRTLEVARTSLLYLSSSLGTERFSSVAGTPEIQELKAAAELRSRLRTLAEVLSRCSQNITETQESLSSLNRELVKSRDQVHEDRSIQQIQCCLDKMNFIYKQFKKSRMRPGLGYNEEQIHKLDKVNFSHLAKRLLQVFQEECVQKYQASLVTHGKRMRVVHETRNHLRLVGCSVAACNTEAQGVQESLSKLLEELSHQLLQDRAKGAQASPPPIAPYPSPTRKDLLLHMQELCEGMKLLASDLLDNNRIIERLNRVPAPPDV
The conditions noted are these: at 0.1 µM.

Inhibition data for three molecules are collected here from ChEMBL document CHEMBL1961873, “Compounds: GSK PKIS; Assays: Nanosyn kinase panel” (2012).

Chain of Phosphatidylinositol 4-kinase beta (Homo sapiens) (Q9UBF8 2-816 limits assumed): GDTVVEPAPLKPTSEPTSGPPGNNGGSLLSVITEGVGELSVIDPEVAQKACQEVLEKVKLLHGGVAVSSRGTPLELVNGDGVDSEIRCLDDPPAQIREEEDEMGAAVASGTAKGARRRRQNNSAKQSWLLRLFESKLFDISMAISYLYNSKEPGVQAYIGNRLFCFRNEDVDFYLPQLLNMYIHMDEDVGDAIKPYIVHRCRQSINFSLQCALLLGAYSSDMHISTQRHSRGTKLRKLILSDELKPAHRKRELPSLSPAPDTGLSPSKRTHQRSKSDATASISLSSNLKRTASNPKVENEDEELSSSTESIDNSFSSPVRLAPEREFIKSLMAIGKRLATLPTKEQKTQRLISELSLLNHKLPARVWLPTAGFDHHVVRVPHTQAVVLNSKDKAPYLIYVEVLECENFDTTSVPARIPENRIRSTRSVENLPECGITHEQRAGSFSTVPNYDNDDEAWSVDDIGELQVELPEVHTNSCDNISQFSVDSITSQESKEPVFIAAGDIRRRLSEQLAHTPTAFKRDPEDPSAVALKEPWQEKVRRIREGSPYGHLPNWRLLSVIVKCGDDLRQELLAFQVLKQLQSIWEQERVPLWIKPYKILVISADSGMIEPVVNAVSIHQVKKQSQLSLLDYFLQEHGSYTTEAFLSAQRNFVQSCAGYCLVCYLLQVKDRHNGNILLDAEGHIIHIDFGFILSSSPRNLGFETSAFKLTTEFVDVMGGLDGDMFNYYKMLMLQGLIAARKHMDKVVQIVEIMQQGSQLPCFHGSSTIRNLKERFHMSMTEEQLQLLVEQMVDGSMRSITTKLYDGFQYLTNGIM
Chain of Sphingosine kinase 1 (Homo sapiens) (Q9NYA1 whole entry): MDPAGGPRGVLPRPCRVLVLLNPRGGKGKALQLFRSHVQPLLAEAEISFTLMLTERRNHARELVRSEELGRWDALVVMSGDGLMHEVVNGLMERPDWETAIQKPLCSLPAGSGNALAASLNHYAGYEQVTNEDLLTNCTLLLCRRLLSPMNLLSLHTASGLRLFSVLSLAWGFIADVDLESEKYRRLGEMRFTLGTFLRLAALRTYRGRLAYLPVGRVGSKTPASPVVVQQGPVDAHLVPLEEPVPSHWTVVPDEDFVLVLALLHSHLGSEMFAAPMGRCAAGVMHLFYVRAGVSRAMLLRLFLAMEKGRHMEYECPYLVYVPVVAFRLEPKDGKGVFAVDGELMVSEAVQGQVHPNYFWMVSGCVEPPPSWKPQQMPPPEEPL

For `CC(=O)Nc1cccc(C#Cc2cncnc2Nc2ccc(OCc3cccc(F)c3)c(Cl)c2)n1`, the inhibition in assay [1] is -1.66%; in assay [2] it was 1.83%; in assay [3], 6.55%; in [4] it was 1.06%; in assay [5], -3.01%; in assay [6], -2.12%. The inhibition is -0.16% in assay [7]; 2.97% in assay [8]; 0.88% in [9]; 0.46% in assay [10]; 0.51% in assay [11]; 1.73% in assay [12]. For the same molecule, the inhibition in assay [13] was -0.13%; in assay [14], 2.14%; in assay [15], 9.24%; in assay [16] it was 2.26%; in [17], -1.99%; in assay [18] it was -3.08%. The figures for the inhibition in assay [19] and in [20] were 2.94% and 2.95%, respectively.

Turning to `Cc1cccc(-c2n[nH]cc2-c2ccc3ncccc3n2)n1`, the inhibition in assay [1] was 0.57%; in [2] it was -1.35%; in [3] it was -1.16%; in assay [4], -0.95%; in assay [5], 1.78%; in [6], -0.15%. In addition, the inhibition in assay [7] was 0.53%; in assay [8], 1.57%; in assay [9], 4.48%; in [10], -2.56%; in assay [11] it was -1.51%; in [12] it was 0.61%. In addition, the inhibition in assay [13] worked out at 0.2%; in assay [14], 1.46%; in [15], 4.82%; in assay [16], 2.07%; in assay [17] it was 5.93%; in assay [18] it was 0.87%. Besides, the inhibition in [19] is 0.63%; in assay [20], 0.62%.

In the case of `COc1cccc(-n2ncc3c(N/N=C/c4cccc(F)c4)ncnc32)c1`, the inhibition is 2.67% in assay [1]; -1.75% in assay [2]; -2.37% in assay [3]; 2.47% in assay [4]; 4.79% in assay [5]; 2.15% in assay [6]. The inhibition in [7] is 5.82%; in assay [8] it was 2.02%; in [9], -7.13%; in [10], -0.37%; in [11] it was -2.05%; in [12], 3.58%. The inhibition was -0.22% in assay [13]; 1.77% in assay [14]; 11.4% in [15]; -0.08% in [16]; 6.98% in assay [17]; 2.27% in assay [18]. Also, the results for the inhibition in assay [19] and in assay [20] were 0.31% and 3.6%, respectively.

As usually defined, the inhibition is the drop in the measured response relative to a control, in per cent.
